From PubChem BioAssay
Hits are enriched below; roughly 5.3% of the tested compounds scored in any of these assays.
IMPase inh: qHTS Assay for Identifying the Cell-Membrane Permeable IMPase Inhibitors; 120,000 tested, under 10 active; CHO-M1 cells, IP1 accumulation, HTRF TR-FRET ratio; inhibition (IP1 accumulation), % at 46.1 µM; active = well fitted curve in the direction sought with a large enough effect in the signal ratio, not every such curve was filed as active; inconclusive = small, poorly fitted or top-dose-only effect, or a change in a side signal; inactive = no such curve, though single readings can be large or run the other way; the % refers to the signal ratio;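 also: cells stimulated with carbachol in lithium chloride buffer; higher means more IMPase inhibition seen as more IP1 and lower FRET ratio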
Target sequence (P97697 whole entry, looked up): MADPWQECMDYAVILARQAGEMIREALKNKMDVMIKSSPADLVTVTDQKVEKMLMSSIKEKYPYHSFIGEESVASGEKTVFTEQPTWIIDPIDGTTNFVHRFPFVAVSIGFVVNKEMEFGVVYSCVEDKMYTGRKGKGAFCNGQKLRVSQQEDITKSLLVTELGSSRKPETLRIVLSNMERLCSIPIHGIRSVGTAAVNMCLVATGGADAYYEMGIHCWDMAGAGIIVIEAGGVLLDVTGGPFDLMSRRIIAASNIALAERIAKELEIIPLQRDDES
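Seeded CHO-M1 cells were dosed with compound at up to 46 uM, stimulated with carbachol for 30 min, then lysed in IP-One detection reagents. Higher IP1 lowers the TR-FRET signal.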
12-hLO inh: qHTS Assay for Inhibitors of 12-hLO (12-human lipoxygenase); Polyunsaturated fatty acid lipoxygenase ALOX12 (Homo sapiens), P18054; purified 12-hLO, xylenol orange hydroperoxide absorbance; 150,000 tested, 0.12% active; Potency, µM (highest dose often 57.1 µM), most hits filed as inhibitors; also: nearly all actives have a fitted effect of over 55% in size
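Xylenol orange chromogenic assay: hydroperoxide from 12hLO oxidises Fe(II), giving red-shifted Fe(III)-XO absorbance. Conditions: 150 nM enzyme, 40 uM arachidonic acid, 25 mM Hepes pH 7.0, 0.01% Triton X-100, 30 min, room temperature.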
ALOX15B inhib: qHTS Assay for Inhibitors of 15-hLO-2 (15-human lipoxygenase 2); Polyunsaturated fatty acid lipoxygenase ALOX15B (Homo sapiens), O15296; purified 15hLO-2, xylenol orange hydroperoxide absorbance; Potency, µM (series often up to 57.1 µM), usual class: inhibitors; 110,000 tested, 0.56% active; AID 881, 2007; also: nearly all actives have a fitted effect of over 60% in size
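Read-out: hydroperoxide product oxidises ferrous iron, measured as xylenol orange complex via the 573-to-405 nm absorbance ratio after 30 min. Reaction: 50 nM enzyme, 15 min compound preincubation, 45 uM arachidonic acid, 90 min RT, Hepes pH 7.5 with Triton X-100.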
HPGD inh: qHTS Assay for Inhibitors of HPGD (15-Hydroxyprostaglandin Dehydrogenase); purified HPGD, NADH fluorescence kinetic, PGE2 substrate; Potency, µM, hits mostly inhibitors; 150,000 tested, 4.3% active; active = well fitted inhibition curve with a large enough effect, not every such curve was filed as active; inconclusive = small, poorly fitted or top-dose-only effect, or another doubt; inactive = no such curve, though single readings can be large or run the other way
Target sequence (P15428 whole entry, looked up): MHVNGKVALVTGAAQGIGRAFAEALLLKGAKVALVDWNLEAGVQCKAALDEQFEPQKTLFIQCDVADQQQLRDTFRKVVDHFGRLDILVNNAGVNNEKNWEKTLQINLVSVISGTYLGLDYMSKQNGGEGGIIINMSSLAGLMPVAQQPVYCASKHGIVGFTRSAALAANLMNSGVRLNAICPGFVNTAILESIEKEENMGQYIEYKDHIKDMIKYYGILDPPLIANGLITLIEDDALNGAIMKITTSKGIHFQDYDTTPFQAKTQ
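NADH formation kinetics: reaction with 30 uM PGE2 and 1 mM NAD+ (final), 20 nM enzyme, Tris-HCl pH 8 with Tween 20, after 15 min compound preincubation at room temperature. Fluorescence change, last versus first of five reads.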
PNC assembly inh: High Content Assay for Compounds that inhibit the Assembly of the Perinucleolar Compartment. PC3M PTB-GFP, PNC prevalence imaging, 16 h; hits give low values. 140,000 tested, 3.1% active. AID 2417, 2010. activity change (PNC), negative = inhibition, % at 10 µM;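 active = readout at or below -70, meaning at least 70% loss of cells showing the perinucleolar compartment, a nuclear body marking cancer cells; inconclusive = readout between -30 and a set limit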
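Read-out is percentage of cells bearing a perinucleolar compartment, from automated 20x imaging of fixed, Hoechst-stained PC3M PTB-GFP cells. Cells were seeded 4 h, then exposed 16 h to compound (23 nl of library stock) in duplicate plates.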
IMPase Li inh: qHTS Assay for Identifying the Cell-Membrane Permeable IMPase Inhibitors: Potentiation with Lithium; 210,000 tested, 0.35% active; CHO-M1 cells, IP1 TR-FRET (IP-One), carbachol + lithium; AID 1457, 2008; Potency, µM (series often up to 59.4 µM), most hits filed as inhibitors;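 also: IP1 builds up when IMPase is blocked and the TR-FRET signal falls; nearly all actives have a fitted effect of over 50% in size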
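Lithium-sensitised IP1 accumulation assay; M1-expressing CHO cells treated 30 min at 37C with compound. Competitive antibody detection by time-resolved FRET followed a 10 min room-temperature lysis step.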
Of the large screens only hits and unclear results are named; the others gave an inactive call. Unless noted, calls follow the shape of the dose curve; as a rule, active = well fitted curve in the direction sought with a large enough effect; inconclusive = small, poorly fitted or top-dose-only effect, or another doubt; inactive = no such curve, though single readings can be large; an effect the other way counts as inactive or inconclusive.

CC(C)NC(=O)NC(=O)COc1ccc(Br)cc1Br	HPGD inh inconclusive, PNC assembly inh inconclusive (no result: IMPase inh, ALOX15B inhib)
CCCn1nc(C(=O)OCC(=O)Nc2ncc(Cl)c(C)c2Cl)c2ccccc2c1=O	PNC assembly inh -112.6 (no result: ALOX15B inhib)
CC1(C)CC(=O)C=C(OC(=O)c2ccc(Cl)cc2)C1	HPGD inh 14µM
Cc1ccc(O)c(C2=Nc3ccccc3N=C(c3cccc(F)c3)C2)c1	none (no result: 12-hLO inh, ALOX15B inhib, HPGD inh, PNC assembly inh, IMPase Li inh)
O=C(COC(=O)CCC(=O)c1ccc(F)cc1)Nc1ccc(N2CCOCC2)cc1	HPGD inh 18µM
CCOCCCNC(=O)C1CCC(CNS(=O)(=O)c2cccc3nsnc23)CC1 (stereo not drawn)	HPGD inh 25µM (no result: ALOX15B inhib)
Fc1ccccc1CSc1nnc(-c2cccnc2)o1	none (no result: IMPase inh, 12-hLO inh, ALOX15B inhib, HPGD inh, PNC assembly inh)
O=C(c1cccs1)N(Cc1nc2sc3c(c2c(=O)[nH]1)CCCC3)C1CCCC1	HPGD inh inconclusive, PNC assembly inh -92
Cc1cc(F)c(F)c(C(=O)N2CCN(C)CC2)c1Cl	none
O=[N+]([O-])c1ccccc1/C=C/C=N/n1c(-c2ccccc2)n[nH]c1=S	HPGD inh 7.1µM (no result: IMPase inh, ALOX15B inhib)
COC(=O)C1(C(=O)OC)C/C=C\C/C=C\c2ccccc2C1C[N+](=O)[O-] (stereo not drawn)	none (no result: IMPase inh, 12-hLO inh, ALOX15B inhib, PNC assembly inh)
O=C(COC(=O)c1ccc(S(=O)(=O)N2CCCC2)cc1)Nc1ccc(N2CCOCC2)cc1	none (no result: IMPase inh, 12-hLO inh, ALOX15B inhib, HPGD inh, PNC assembly inh)
CN1CCN(C(=O)c2cc(-c3ccco3)on2)CC1	HPGD inh 32µM
O=c1c(-c2ccccc2)nc2cnc(N3CCOCC3)nc2n1C1CC1	IMPase Li inh inconclusive (no result: IMPase inh, 12-hLO inh, HPGD inh, PNC assembly inh)
Cc1csc(NC(=O)c2cc([N+](=O)[O-])cc([N+](=O)[O-])c2)n1	HPGD inh inconclusive, PNC assembly inh -114 (no result: IMPase inh, ALOX15B inhib)
CSc1cnn(Cc2ccccc2)c(=O)c1SCc1ccccc1	HPGD inh inconclusive (no result: IMPase inh, ALOX15B inhib)
CCCOc1ccc(-c2nc(=S)[nH][nH]2)cc1	12-hLO inh inconclusive, ALOX15B inhib inconclusive, HPGD inh 13µM
COC(=O)/C=C1\S/C(=N/NC(=O)c2ccccc2)NC1=O	none
C=CC1=C2C=C(C3CC3)N(Cc3ccco3)C=C2C(=O)C(C)(OC(=O)c2ccco2)C1=O (stereo not drawn)	none (no result: IMPase inh, ALOX15B inhib, PNC assembly inh)
COc1ccc(C(CC(=O)O)NC(=O)c2cccs2)cc1 (stereo not drawn)	PNC assembly inh -85
Cc1ccccc1NC(=O)c1ccccc1NC(=O)CCC(=O)O	PNC assembly inh -109.0 (no result: IMPase inh, ALOX15B inhib)
O=C(CSc1ncn[nH]1)Nc1ccc(OCc2ccccc2)cc1	none (no result: IMPase inh, 12-hLO inh, ALOX15B inhib, HPGD inh, PNC assembly inh)
COCc1nnc(NC(=O)c2sc3ccccc3c2Cl)s1	HPGD inh 32µM
O=c1cc(CSc2nnc(COc3ccc(Cl)cc3)o2)c2ccccc2[nH]1	none
COc1ccc(-n2nnnc2SCC(=O)NCc2ccco2)cc1OC	none
CCc1nnc(NC(=O)C2Cc3ccccc3CN2S(=O)(=O)c2c(C)c(C)cc(C)c2C)s1 (stereo not drawn)	none
Brc1cc2c(cc1COc1ccc(-c3nn[nH]n3)cc1)OCO2	HPGD inh 25µM (no result: ALOX15B inhib)
CCN(CC)C(=O)CSc1nc2ccc(NC(=O)CSc3nnc(N)s3)cc2s1	HPGD inh 14.1µM, PNC assembly inh -100.0
COc1cnn(-c2ccc(C)cc2)c(=O)c1SCc1ccccc1	IMPase inh inconclusive (no result: HPGD inh, IMPase Li inh)
O=C(CNC(=O)c1ccco1)OC(C(=O)c1ccccc1)c1ccccc1 (stereo not drawn)	none (no result: ALOX15B inhib)
O=c1[nH]nc(Cc2ccc(Cl)cc2Cl)c2ccccc12	none
Cc1ccccc1-c1nnc(SCc2ccccc2)o1	IMPase inh inconclusive, HPGD inh 22.4µM, PNC assembly inh inconclusive
